Experimental data as given in PubChem BioAssay (NCI).
This is part of a sample that, as a whole, favours compounds with a hit. Of some 79,000 tested, about 15% had one in any assay. The source made the active and inactive calls. Rule as the data show it: active = growth inhibition above about 70%; inactive = the rest.

Tests used:
[1] = NCI Yeast Anticancer Drug Screen. Data for the mec2-1 strain (AID 157); details: S. cerevisiae mec2-1 strain, active compounds read high
In short: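 Strain: mec2-1 (DNA repair/cell cycle alteration). Compound exposure, then growth measured; inhibition expressed relative to vehicle.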

[2] = NCI Yeast Anticancer Drug Screen. Data for the rad14 strain (AID 159);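 also: 0% = growth of vehicle-treated control cultures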; details: S. cerevisiae rad14 strain growth inhibition, active compounds read high
In short: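 A mutant yeast strain defective in DNA damage repair is treated with compound; inhibition of its growth is scored against untreated, vehicle-exposed cultures.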

[3] = NCI Yeast Anticancer Drug Screen. Data for the sgs1 mgt1 strain (AID 161);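 also: 0% = growth of cultures given vehicle only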; details: S. cerevisiae sgs1 mgt1 strain, active compounds read high
In short: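 Inhibition of yeast growth, normalised to vehicle-treated controls, is reported for a strain bearing genetic alterations in DNA damage repair.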

[4] = NCI Yeast Anticancer Drug Screen. Data for the CLN2oe strain (AID 163);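 also: 0% = growth of vehicle-only control cultures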; details: S. cerevisiae CLN2oe strain, active compounds read high
In short: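 Growth of a genetically modified yeast strain is measured after compound exposure and compared with cultures given vehicle alone.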

[5] = NCI Yeast Anticancer Drug Screen. Data for the cln2 rad14 strain (AID 165);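 also: 0% = growth equal to vehicle treated cultures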; details: S. cerevisiae cln2 rad14 strain, active compounds read high
In short: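 Compounds are applied to the cln2 rad14 yeast strain, and growth is then compared with that of vehicle-treated cultures to give inhibition.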

[6] = NCI Yeast Anticancer Drug Screen. Data for the bub3 strain (AID 167); details: S. cerevisiae bub3 mutant strain, active compounds read high
In short: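 Steps: expose the mutant yeast strain to compound; grow alongside vehicle-treated cultures; measure growth; express inhibition against the vehicle cultures.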

[7] = NCI Yeast Anticancer Drug Screen. Data for the wt2 strain (AID 169);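 also: 0% = growth of vehicle-treated yeast cultures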; details: S. cerevisiae wt2 strain growth inhibition, active compounds read high
In short: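 This strain belongs to a panel of yeast strains with defined genetic alterations in DNA damage repair or cell cycle control. Compounds are applied, and growth inhibition is measured against vehicle-treated cultures.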

[8] = NCI Yeast Anticancer Drug Screen. Data for the mlh1 strain (AID 171);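 also: 0% = growth of vehicle-treated control cultures of the same strain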; details: S. cerevisiae mlh1 strain growth inhibition, active compounds read high
In short: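 Growth of the mutant yeast strain after compound exposure, expressed as inhibition relative to vehicle-only controls.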

[9] = NCI Yeast Anticancer Drug Screen. Data for the sgs1 strain (AID 173);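 also: 0% = growth of vehicle-only control cultures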; details: S. cerevisiae sgs1 mutant, active compounds read high
In short: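 Growth of a yeast strain bearing a defined genetic alteration is measured after compound treatment. Inhibition is expressed relative to vehicle-only controls.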

[10] = NCI Yeast Anticancer Drug Screen. Data for the mlh1 rad18 strain (AID 175); details: S. cerevisiae mlh1 rad18 strain growth inhibition, active compounds read high
In short: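 Read-out is yeast growth inhibition, calculated against vehicle-only controls. The compound was applied to a strain engineered with DNA damage repair alterations.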

[11] = NCI Yeast Anticancer Drug Screen. Data for the rad52 strain (AID 147);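 also: 0% = growth of vehicle-treated control cultures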; details: S. cerevisiae rad52 mutant growth inhibition, active compounds read high
In short: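 Compounds are applied to a genetically defined yeast strain lacking normal DNA damage repair, and inhibition of growth is expressed relative to cultures given vehicle only.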

[12] = NCI Yeast Anticancer Drug Screen. Data for the wt1 strain (AID 149);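 also: 0% = growth of vehicle-treated wt1 cultures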; details: S. cerevisiae wt1 strain (SPY 50644) growth inhibition, active compounds read high
In short: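 Compounds are added to wt1 yeast cultures. Growth is then measured. Inhibition is expressed relative to vehicle-treated controls.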

[13] = NCI Yeast Anticancer Drug Screen. Data for the rad50EPP+ strain (AID 151);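 also: 0% = growth of vehicle-treated control cultures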; details: S. cerevisiae rad50 mutant strain, active compounds read high
In short: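 Compounds were applied to the rad50EPP+ yeast strain, which bears a defined DNA repair alteration, and growth inhibition was determined relative to vehicle-treated cultures.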

[14] = NCI Yeast Anticancer Drug Screen. Data for the mgt1 strain (AID 153); details: S. cerevisiae mgt1 mutant growth inhibition, active compounds read high
In short: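 Strain: mgt1 yeast, one of a set carrying defined DNA damage repair or cell cycle control alterations. Compound-treated growth compared with vehicle.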

[15] = NCI Yeast Anticancer Drug Screen. Data for the rad50 strain (AID 155);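 also: 0% = growth of vehicle-only cultures of the same strain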; details: S. cerevisiae rad50 strain growth inhibition, active compounds read high
In short: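 Inhibition values express reduced yeast growth in compound-treated cultures relative to vehicle-treated controls.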

[16] = NCI Yeast Anticancer Drug Screen. Data for the rad18 strain (AID 177); details: S. cerevisiae rad18 mutant growth inhibition, active compounds read high
In short: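 Growth of the mutant yeast strain after compound exposure, normalised to vehicle-only cultures.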

[17] = at 5.0 µM (retest, dose inferred, filed as 0.5)
[18] = at 50.0 µM (retest, dose inferred, filed as 5.0)

Measured: growth inhibition

CCCCCCCCCCC1CCC(=O)O1 (centres undefined)
inactive: [1]; [17] 5% | [1]; at 11.0 µM 0% | [1]; at 33.0 µM 8% | [1]; [18] 27% | [2]; at 1.2 µM 1% | [2]; at 3.7 µM 3% | [2]; at 11.0 µM 7% | [2]; at 33.0 µM 15% | [3]; [17] 6% | [3]; [18] 13% | [4]; at 1.2 µM 0% | [4]; at 3.7 µM 1% | [4]; at 11.0 µM 7% | [4]; at 33.0 µM 5% | [5]; [17] 2% | [5]; [18] 15% | [6]; at 1.2 µM -3% | [6]; at 3.7 µM 0% | [6]; [17] 3% | [6]; at 11.0 µM 0% | [6]; at 33.0 µM 0% | [6]; [18] 9% | [7]; at 1.2 µM -1% | [7]; at 3.7 µM 8% | [7]; at 11.0 µM 0% | [7]; at 33.0 µM 4% | [8]; at 1.2 µM -2% | [8]; at 3.7 µM 0% | [8]; at 11.0 µM 0% | [8]; at 33.0 µM 10% | [9]; at 1.2 µM -1% | [9]; at 3.7 µM 1% | [9]; at 11.0 µM 3% | [9]; at 33.0 µM 20% | [10]; [17] -3% | [10]; [18] 69%
active: [1]; at 50.0 µM 98.8% | [1]; at 100.0 µM 99% | [2]; at 100.0 µM 99% | [3]; at 50.0 µM 91.2% | [4]; at 100.0 µM 98% | [5]; at 50.0 µM 97.7% | [6]; at 50.0 µM 91.3% | [6]; at 100.0 µM 99% | [7]; at 100.0 µM 99% | [8]; at 100.0 µM 99% | [9]; at 100.0 µM 99% | [10]; at 50.0 µM 92.2%

COc1cc(C(=O)/C=C/c2ccccc2O)ccc1O
active: [11]; at 11.0 µM 98% | [11]; at 33.0 µM 98% | [11]; at 100.0 µM 98% | [12]; at 3.7 µM 73% | [12]; at 11.0 µM 98% | [12]; at 33.0 µM 99% | [12]; at 100.0 µM 98% | [13]; at 3.7 µM 89% | [13]; at 11.0 µM 99% | [13]; at 33.0 µM 99% | [13]; at 100.0 µM 98% | [14]; at 3.7 µM 84% | [14]; at 11.0 µM 98% | [14]; at 33.0 µM 99% | [14]; at 100.0 µM 98% | [15]; at 11.0 µM 98% | [15]; at 33.0 µM 98% | [15]; [18] 98% | [15]; at 50.0 µM 93.2% | [15]; at 100.0 µM 98% | [1]; at 3.7 µM 78% | [1]; [17] 80% | [1]; at 11.0 µM 99% | [1]; at 33.0 µM 98% | [1]; [18] 99% | [1]; at 50.0 µM 94.4% | [1]; at 100.0 µM 98% | [2]; at 11.0 µM 99% | [2]; at 33.0 µM 98% | [2]; at 100.0 µM 98% | [3]; [18] 98% | [3]; at 50.0 µM 94.4% | [4]; at 11.0 µM 99% | [4]; at 33.0 µM 99% | [4]; at 100.0 µM 98% | [5]; [18] 98% | [5]; at 50.0 µM 92.8% | [6]; [17] 76% | [6]; at 11.0 µM 99% | [6]; at 33.0 µM 99% | [6]; [18] 97% | [6]; at 50.0 µM 94.2% | [6]; at 100.0 µM 98% | [7]; at 11.0 µM 99% | [7]; at 33.0 µM 99% | [7]; at 100.0 µM 98% | [8]; at 11.0 µM 99% | [8]; at 33.0 µM 99% | [8]; at 100.0 µM 98% | [9]; at 11.0 µM 99% | [9]; at 33.0 µM 99% | [9]; at 100.0 µM 99% | [10]; [17] 79% | [10]; [18] 98% | [10]; at 50.0 µM 91.8%
inactive: [11]; at 1.2 µM -11% | [11]; at 3.7 µM 55% | [12]; at 1.2 µM -11% | [13]; at 1.2 µM 11% | [14]; at 1.2 µM 9% | [15]; at 1.2 µM 10% | [15]; at 3.7 µM 32% | [15]; [17] 33% | [1]; at 1.2 µM -7% | [2]; at 1.2 µM -6% | [2]; at 3.7 µM 62% | [3]; [17] -4% | [4]; at 1.2 µM 19% | [4]; at 3.7 µM 42% | [5]; [17] 42% | [6]; at 1.2 µM -20% | [6]; at 3.7 µM 53% | [7]; at 1.2 µM -24% | [7]; at 3.7 µM 50% | [8]; at 1.2 µM 1% | [8]; at 3.7 µM 62% | [9]; at 1.2 µM 8% | [9]; at 3.7 µM 26%

O=C(Nc1ccccc1)C(=O)C(C(=O)c1ccccc1)C(c1ccccc1)c1ccccc1 (centres undefined)
inactive: [11]; at 1.2 µM 8% | [11]; at 3.7 µM 10% | [11]; at 11.0 µM 15% | [11]; at 33.0 µM 23% | [11]; at 100.0 µM 36% | [12]; at 1.2 µM 3% | [12]; at 3.7 µM 5% | [12]; at 11.0 µM 4% | [12]; at 33.0 µM 10% | [12]; at 100.0 µM 28% | [13]; at 1.2 µM 0% | [13]; at 3.7 µM 0% | [13]; at 11.0 µM 1% | [13]; at 33.0 µM 2% | [13]; at 100.0 µM -1% | [14]; at 1.2 µM 2% | [14]; at 3.7 µM 1% | [14]; at 11.0 µM 5% | [14]; at 33.0 µM 8% | [14]; at 100.0 µM 42% | [15]; at 1.2 µM 1% | [15]; at 3.7 µM -6% | [15]; [17] 11% | [15]; at 11.0 µM -3% | [15]; at 33.0 µM 26% | [15]; at 100.0 µM 37% | [1]; at 1.2 µM 8% | [1]; at 3.7 µM 7% | [1]; [17] -11% | [1]; at 11.0 µM 10% | [1]; at 33.0 µM 22% | [1]; at 50.0 µM 15.9% | [1]; at 100.0 µM 35% | [2]; at 1.2 µM 3% | [2]; at 3.7 µM 0% | [2]; at 11.0 µM 5% | [2]; at 33.0 µM 18% | [2]; at 100.0 µM 36% | [3]; [17] -5% | [3]; [18] 20% | [3]; at 50.0 µM 29.4% | [4]; at 1.2 µM 5% | [4]; at 3.7 µM 2% | [4]; at 11.0 µM 6% | [4]; at 33.0 µM 24% | [4]; at 100.0 µM 39% | [5]; [17] 5% | [5]; [18] 53% | [5]; at 50.0 µM 41.2% | [6]; at 1.2 µM 2% | [6]; at 3.7 µM 0% | [6]; [17] -2% | [6]; at 11.0 µM 3% | [6]; at 33.0 µM 9% | [6]; [18] 33% | [6]; at 50.0 µM 58.3% | [6]; at 100.0 µM 18% | [7]; at 1.2 µM 1% | [7]; at 3.7 µM 2% | [7]; at 11.0 µM 2% | [7]; at 33.0 µM 12% | [7]; at 100.0 µM 43% | [8]; at 1.2 µM 3% | [8]; at 3.7 µM 2% | [8]; at 11.0 µM 3% | [8]; at 33.0 µM 16% | [8]; at 100.0 µM 31% | [9]; at 1.2 µM 2% | [9]; at 3.7 µM 3% | [9]; at 11.0 µM 3% | [9]; at 33.0 µM 32% | [9]; at 100.0 µM 56% | [10]; [17] -13% | [16]; at 1.2 µM 7% | [16]; at 3.7 µM 10% | [16]; at 11.0 µM 22% | [16]; at 33.0 µM 41% | [16]; at 100.0 µM 47%
active: [15]; [18] 86% | [15]; at 50.0 µM 82.5% | [1]; [18] 78% | [10]; [18] 74% | [10]; at 50.0 µM 79.8%
